In PubChem BioAssay one finds composite z-score and z-score data, which are given here for five compounds.

Each structure is given as a SMILES string. The source made the active and inactive calls.

For assay [1], the system named is PRMT1 (protein arginine N-methyltransferase 1). The experiment in a line: PRMT1 binders on small-molecule microarrays, primary screen, biochemical, small-molecule microarray, 635 nm fluorescence (AID 1088).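 Note: binding of Prmt1 protein to compounds spotted on small-molecule microarray slides.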 The note with it: small-molecule microarray binding, higher = more signal.
The nature of assay [2]: yeast growth modulation, basal conditions, primary screen, YJM789 clinical isolate, OD600, 24 h (AID 1089).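 Note: growth of clinical yeast isolate S. cerevisiae YJM 789 seeded 1000 cells per well; test concentration not given here.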 The note with it: S. cerevisiae YJM789 growth, higher = more signal, called active from +8 up or from −8 down.
The nature of assay [3]: fission yeast growth modulation, primary screen, strain 972, OD600, 24 h, no modulator (AID 1090).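 Note: basal condition with compound alone and no growth modifier present; test concentration not given here.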 As to conditions: S. pombe 972 growth, higher = more signal, called active from +8 up or from −8 down.
A short description of assay [4]: S. cerevisiae growth modulation with rapamycin, primary screen, strain BY4716, OD600, 96 h (AID 1091). Note: test concentration not given here. As to conditions: higher = more signal, called active from +8 up or from −8 down.
Assay [5] addresses Torsin-1A-interacting protein 2 (Homo sapiens) (UniProt Q8NFQ8). Kind of assay: LULL1 binders on small-molecule microarray, primary screen, cell lysate, human LULL1 lysate, 635/667 nm fluorescence (AID 1092).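 Note: probe is lysate of COS7 cells overexpressing human LULL1; score merges per-feature 667 nm fluorescence with signal-to-noise.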 As to conditions: hLULL1 lysate binding, 635 nm fluorescence, higher = more signal.
A short description of assay [6]: E. coli growth modulation, two-sided OD650, primary screen, E. coli filamentation project, strain DRC41, 24 h (AID 1093).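 Note: MC1000 strain lacking acrAB efflux and sulA so SOS filamentation is blocked; test concentration not given here.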 The note with it: OD650, 24 h, higher = more signal, called active from +8 up or from −8 down.
Assay [7] can be described thus: small-molecule microarray binders of probe aLefty2, primary screen, biochemical, biotinylated probe, 635/667 nm fluorescence (AID 1094).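 Note: score merges spot fluorescence near 667 nm with spot signal-to-noise ratio.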 The note with it: higher = more signal.
Assay [8] deals with Noggin (protein binding on small-molecule microarray). Kind of assay: Noggin binders on small-molecule microarray, primary screen, biochemical, 635/667 nm fluorescence (AID 1095).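 Note: score merges 667 nm feature fluorescence with signal to noise over triplicate slides.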 As to conditions: 635 nm fluorescence, higher = more signal.
Assay [9] has as its target Neurogenic locus notch homolog protein 3 (Homo sapiens) (UniProt Q9UM47). Kind of assay: NOTCH3 binders on small-molecule microarray, primary screen, biochemical, 635/667 nm fluorescence (AID 1096). As to conditions: NOTCH3 binding, 635 nm fluorescence, higher = more signal.
The nature of assay [10]: small-molecule microarray binders of probe aEGFR, primary screen, biochemical, biotinylated probe, 635/667 nm fluorescence (AID 1097).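 Note: probe is a biotinylated anti-EGFR antibody binding compounds printed on slides; score combines fluorescence near 667 nm and signal to noise of each spot.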 The note with it: higher = more signal.
Assay [11] has as its system Plasmodium falciparum Sir2 (PF13_0152, Sir2A). The experiment in a line: pfSir2 binders on small-molecule microarrays, primary screen, biochemical, small-molecule microarray, 635 nm fluorescence (AID 1098).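 Note: score merges spot fluorescence intensity with its signal-to-noise ratio.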 As to conditions: small-molecule microarray binding, fluorescence 635 nm; higher = more signal.
Assay [12] is described as follows: small-molecule microarray binders of probe aDKK1, primary screen, biochemical, biotinylated probe, 635/667 nm fluorescence (AID 1099).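 Note: score merges 667nm spot fluorescence with signal to noise across triplicate slides; reference of the scale not given here.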 As to conditions: higher = more signal.
A short description of assay [13]: small-molecule microarray binders of probe aCHRDL2, primary screen, biochemical, biotinylated probe, 635/667 nm fluorescence (AID 1100). The note with it: higher = more signal.
Assay [14] can be described thus: splicing luciferase reporter signal modulators, primary screen, spliceosome inhibition project, cell-based, HEK293, splice +/- reporter (AID 1101).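 Note: HEK293 cells carrying a splicing-competent luciferase reporter gene; test concentration not given here.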 The note with it: luminescence, 24 h, higher = more signal, called active from +8 up or from −8 down. On the technique in general: A reporter such as luciferase makes a cellular process visible.
Assay [15] concerns the target Fibroblast growth factor 10 (Homo sapiens) (UniProt O15520). The experiment in a line: FGF10 binders on small-molecule microarrays, primary screen, biochemical, small-molecule microarray, 635 nm fluorescence (AID 1102). As to conditions: FGF10 binding, fluorescence 635 nm, higher = more signal.
In assay [16] the test system is glycogen synthase kinase-3 (GSK3A per assay name; protocol says GSK3B). The experiment in a line: GSK3 binders on small-molecule microarrays, primary screen, biochemical, small-molecule microarray, 635 nm fluorescence, GSK3A (AID 1103). Note: the record names both GSK3A and GSK3B. The note with it: small-molecule microarray binding, fluorescence 635 nm; higher = more signal.
In assay [17] the target is Epidermal growth factor receptor (Homo sapiens) (UniProt P00533). Kind of assay: EGFR binders on small-molecule microarrays, primary screen, biochemical, small-molecule microarray, 635 nm fluorescence (AID 1104).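 Note: score merges 667 nm emission intensity with spot signal to noise over triplicate slides.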 The note with it: EGFR binding, higher = more signal.
In assay [18] the target is Follistatin-related protein 3 (Homo sapiens) (UniProt O95633). The experiment in a line: FSTL3 binders on small-molecule microarrays, primary screen, biochemical, small-molecule microarray, 635 nm fluorescence (AID 1105).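 Note: score merges emission near 667 nm and signal to noise per printed spot across three slides.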 The note with it: FSTL3 binding, higher = more signal.
For assay [19], the target named is Dickkopf-related protein 1 (Homo sapiens) (UniProt O94907). The experiment in a line: DKK1 binders on small-molecule microarrays, primary screen, biochemical, small-molecule microarray, 635 nm fluorescence scan (AID 1106).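 Note: score merges emission near 667 nm with signal to noise over three replicate slides.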 As to conditions: DKK1 binding, higher = more signal.
In assay [20] the test system is Inhibin beta A chain (activin A). The experiment in a line: INHBA (activin A) binders on microarrays, primary screen, biochemical, small-molecule microarray, 635 nm fluorescence scan (AID 1107).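 Note: mouse activin A protein probed at 4.33 µg/mL on printed slides; score merges bound-protein fluorescence near 667 nm with spot signal-to-noise.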 As to conditions: small-molecule microarray binding, higher = more signal.

Sequence of Epidermal growth factor receptor (Homo sapiens) (P00533 whole entry, looked up): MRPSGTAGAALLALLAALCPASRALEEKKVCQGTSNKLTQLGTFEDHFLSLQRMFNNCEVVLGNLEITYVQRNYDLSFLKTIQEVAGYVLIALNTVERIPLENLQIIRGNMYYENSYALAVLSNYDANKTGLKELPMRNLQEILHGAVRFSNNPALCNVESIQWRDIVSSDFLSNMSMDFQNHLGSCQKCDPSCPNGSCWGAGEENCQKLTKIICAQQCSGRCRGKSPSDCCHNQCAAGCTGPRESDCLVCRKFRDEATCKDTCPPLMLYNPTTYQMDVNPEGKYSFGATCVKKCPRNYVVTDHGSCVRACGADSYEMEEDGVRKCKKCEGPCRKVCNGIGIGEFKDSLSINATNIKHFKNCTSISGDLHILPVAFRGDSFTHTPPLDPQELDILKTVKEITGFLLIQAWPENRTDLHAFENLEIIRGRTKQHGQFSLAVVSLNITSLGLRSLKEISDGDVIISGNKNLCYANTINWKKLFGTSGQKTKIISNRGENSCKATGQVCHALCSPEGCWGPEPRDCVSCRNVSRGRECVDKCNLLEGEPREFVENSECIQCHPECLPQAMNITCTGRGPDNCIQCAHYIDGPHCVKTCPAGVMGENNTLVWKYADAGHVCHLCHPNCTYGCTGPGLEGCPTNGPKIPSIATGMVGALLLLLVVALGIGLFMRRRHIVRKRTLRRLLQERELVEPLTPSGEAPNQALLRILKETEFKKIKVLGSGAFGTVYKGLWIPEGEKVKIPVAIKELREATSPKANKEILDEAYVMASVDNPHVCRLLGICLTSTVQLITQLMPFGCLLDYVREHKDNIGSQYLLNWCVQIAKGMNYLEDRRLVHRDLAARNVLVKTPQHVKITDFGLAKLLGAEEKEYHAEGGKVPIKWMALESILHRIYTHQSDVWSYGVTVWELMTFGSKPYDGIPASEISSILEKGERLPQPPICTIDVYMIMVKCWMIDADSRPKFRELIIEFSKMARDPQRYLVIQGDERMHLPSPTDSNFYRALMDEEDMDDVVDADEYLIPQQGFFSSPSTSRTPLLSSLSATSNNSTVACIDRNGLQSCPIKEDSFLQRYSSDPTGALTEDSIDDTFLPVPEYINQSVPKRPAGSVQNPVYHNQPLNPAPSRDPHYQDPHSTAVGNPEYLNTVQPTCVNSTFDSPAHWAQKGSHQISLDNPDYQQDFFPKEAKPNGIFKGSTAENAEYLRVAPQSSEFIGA
Sequence of Torsin-1A-interacting protein 2 (Homo sapiens) (Q8NFQ8 whole entry, looked up): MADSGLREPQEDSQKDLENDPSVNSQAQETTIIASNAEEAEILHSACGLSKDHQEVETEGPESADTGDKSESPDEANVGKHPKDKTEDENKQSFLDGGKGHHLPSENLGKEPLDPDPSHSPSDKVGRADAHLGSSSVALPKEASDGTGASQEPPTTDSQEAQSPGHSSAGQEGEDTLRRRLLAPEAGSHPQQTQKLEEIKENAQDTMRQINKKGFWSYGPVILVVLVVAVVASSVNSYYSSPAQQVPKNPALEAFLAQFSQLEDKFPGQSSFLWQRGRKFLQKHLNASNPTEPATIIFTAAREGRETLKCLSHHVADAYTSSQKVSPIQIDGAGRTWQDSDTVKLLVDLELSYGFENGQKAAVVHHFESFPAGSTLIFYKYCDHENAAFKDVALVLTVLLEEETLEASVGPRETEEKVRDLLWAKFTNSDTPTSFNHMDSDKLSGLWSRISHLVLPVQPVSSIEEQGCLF
Sequence of Dickkopf-related protein 1 (Homo sapiens) (O94907 whole entry, looked up): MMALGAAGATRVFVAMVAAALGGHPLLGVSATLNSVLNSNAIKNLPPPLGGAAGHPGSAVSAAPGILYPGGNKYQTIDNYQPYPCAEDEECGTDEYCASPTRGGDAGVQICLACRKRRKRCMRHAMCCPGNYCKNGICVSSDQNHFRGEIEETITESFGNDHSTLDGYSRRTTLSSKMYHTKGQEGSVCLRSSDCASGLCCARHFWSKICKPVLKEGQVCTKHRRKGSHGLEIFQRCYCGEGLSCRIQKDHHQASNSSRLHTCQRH
Sequence of Fibroblast growth factor 10 (Homo sapiens) (O15520 whole entry, looked up): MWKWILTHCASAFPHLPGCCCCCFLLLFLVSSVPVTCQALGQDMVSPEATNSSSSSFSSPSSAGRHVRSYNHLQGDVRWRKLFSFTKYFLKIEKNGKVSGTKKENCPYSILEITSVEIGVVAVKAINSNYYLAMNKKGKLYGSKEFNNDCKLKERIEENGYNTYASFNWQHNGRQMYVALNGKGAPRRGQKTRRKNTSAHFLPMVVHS
Sequence of Neurogenic locus notch homolog protein 3 (Homo sapiens) (Q9UM47 whole entry, looked up): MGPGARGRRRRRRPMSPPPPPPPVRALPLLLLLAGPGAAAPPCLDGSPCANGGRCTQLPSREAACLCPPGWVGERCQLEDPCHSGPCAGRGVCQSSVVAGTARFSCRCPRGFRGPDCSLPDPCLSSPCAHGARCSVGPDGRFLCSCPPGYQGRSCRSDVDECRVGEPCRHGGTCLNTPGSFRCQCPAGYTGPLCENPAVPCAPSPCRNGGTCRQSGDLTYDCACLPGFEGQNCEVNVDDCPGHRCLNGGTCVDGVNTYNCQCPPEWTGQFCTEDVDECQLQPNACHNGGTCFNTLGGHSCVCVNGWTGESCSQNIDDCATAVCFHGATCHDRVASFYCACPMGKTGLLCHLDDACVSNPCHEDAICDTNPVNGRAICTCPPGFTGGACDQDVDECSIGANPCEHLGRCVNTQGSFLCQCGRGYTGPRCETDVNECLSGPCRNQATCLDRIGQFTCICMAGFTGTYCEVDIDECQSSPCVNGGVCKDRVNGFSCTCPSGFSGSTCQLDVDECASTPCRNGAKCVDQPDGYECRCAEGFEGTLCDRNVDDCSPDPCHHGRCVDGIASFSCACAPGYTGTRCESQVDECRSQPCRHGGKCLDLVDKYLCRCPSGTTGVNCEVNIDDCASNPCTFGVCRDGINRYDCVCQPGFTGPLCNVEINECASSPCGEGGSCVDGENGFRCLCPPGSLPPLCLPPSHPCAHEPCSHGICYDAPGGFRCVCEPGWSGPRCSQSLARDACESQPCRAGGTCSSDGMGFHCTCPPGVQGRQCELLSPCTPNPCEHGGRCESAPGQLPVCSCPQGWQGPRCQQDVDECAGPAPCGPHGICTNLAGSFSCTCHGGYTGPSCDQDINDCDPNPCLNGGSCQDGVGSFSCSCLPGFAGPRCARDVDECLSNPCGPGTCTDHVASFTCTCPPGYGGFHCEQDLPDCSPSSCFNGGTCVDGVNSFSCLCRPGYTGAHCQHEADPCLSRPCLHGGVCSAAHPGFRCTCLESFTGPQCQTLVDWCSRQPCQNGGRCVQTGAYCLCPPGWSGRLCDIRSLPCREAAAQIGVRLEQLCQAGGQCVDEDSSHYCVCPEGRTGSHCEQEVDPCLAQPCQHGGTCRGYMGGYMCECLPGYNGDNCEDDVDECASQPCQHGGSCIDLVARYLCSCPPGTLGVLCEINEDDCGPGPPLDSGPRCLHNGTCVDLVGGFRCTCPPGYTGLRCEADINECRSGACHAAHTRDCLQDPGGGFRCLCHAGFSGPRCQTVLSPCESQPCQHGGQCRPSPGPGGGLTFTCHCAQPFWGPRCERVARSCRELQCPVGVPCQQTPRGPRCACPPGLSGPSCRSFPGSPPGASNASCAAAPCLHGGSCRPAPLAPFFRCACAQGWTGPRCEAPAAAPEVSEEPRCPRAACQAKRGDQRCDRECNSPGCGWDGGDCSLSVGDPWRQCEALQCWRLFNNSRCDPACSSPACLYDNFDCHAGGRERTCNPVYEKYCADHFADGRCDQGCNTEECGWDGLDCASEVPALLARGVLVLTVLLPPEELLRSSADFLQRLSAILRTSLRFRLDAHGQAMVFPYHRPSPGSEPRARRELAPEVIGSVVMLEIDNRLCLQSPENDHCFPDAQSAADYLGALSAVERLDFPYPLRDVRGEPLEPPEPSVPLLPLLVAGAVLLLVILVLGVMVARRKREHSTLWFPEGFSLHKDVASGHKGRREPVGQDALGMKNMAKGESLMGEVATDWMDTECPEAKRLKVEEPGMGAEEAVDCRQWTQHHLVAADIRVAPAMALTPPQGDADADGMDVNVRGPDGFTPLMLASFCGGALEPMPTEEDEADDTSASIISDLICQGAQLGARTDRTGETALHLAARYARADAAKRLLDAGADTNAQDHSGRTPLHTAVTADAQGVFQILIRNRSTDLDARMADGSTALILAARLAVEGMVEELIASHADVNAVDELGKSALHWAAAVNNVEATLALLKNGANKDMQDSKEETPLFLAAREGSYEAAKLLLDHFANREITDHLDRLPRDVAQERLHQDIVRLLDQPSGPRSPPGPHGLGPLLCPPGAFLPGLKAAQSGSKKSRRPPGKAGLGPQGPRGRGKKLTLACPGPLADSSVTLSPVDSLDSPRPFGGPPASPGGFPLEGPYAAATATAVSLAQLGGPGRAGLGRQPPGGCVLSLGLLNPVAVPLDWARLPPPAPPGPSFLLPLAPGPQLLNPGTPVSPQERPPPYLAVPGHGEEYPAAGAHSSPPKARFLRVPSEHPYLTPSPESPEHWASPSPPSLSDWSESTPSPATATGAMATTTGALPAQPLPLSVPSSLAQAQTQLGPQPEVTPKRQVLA
Sequence of Follistatin-related protein 3 (Homo sapiens) (O95633 whole entry, looked up): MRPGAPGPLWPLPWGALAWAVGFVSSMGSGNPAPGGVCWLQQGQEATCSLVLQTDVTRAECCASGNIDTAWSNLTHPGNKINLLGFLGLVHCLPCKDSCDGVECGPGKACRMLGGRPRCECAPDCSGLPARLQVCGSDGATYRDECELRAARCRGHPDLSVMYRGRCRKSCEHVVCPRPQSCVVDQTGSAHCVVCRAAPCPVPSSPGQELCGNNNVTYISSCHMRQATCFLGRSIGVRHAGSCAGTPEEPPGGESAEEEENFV

`CN1C(=O)C2C(C1=O)C1C=C(c3ccc(CO)cc3)C2C(c2cccs2)N1Cc1cccc(OC(F)(F)F)c1` (stereo not given): the composite z-score is 1.55 in [1]; 2.65 in [5]; 0.0007 in assay [7]; 1.38 in assay [8]; 1.09 in assay [9]; -0.013 in assay [10]. Further, the composite z-score was 1.06 in assay [11]; 0.0564 in assay [12]; -0.137 in [13]; 1.07 in [15]; 1.27 in [16]; 0.0302 in [17]. Further, the composite z-score in assay [18] came to 1.17; in assay [19], 0.483; in [20], 0.614. The z-score in [2] was -1.68 (inactive); in assay [3] it was -2.57 (inactive); in assay [4], 3.35 (inactive); in assay [6] it was 0.907 (inactive); in assay [14] it was -0.243 (inactive).

For `CN(C)CCCN1C(=O)[C@@]2(c3ccc([N+](=O)[O-])cc3)CC(=O)N(CC34CC5CC(CC(C5)C3)C4)[C@@H]2c2ccc(CO)cc21`, the composite z-score is 1.54 in assay [1]; 3.29 in assay [5]; -0.116 in assay [7]; -0.378 in assay [8]; 0.214 in [9]; -0.12 in assay [10]. Further, the composite z-score in assay [11] was 1.68; in [12], 1.83; in assay [13], 0.543; in [15], -0.173; in [16] it was 0.443; in assay [17], -0.708. The composite z-score in assay [18] is -0.116; in assay [19] it was -0.482; in assay [20] it was 0.144. The z-score in assay [2] was 0.296 (inactive); in assay [3], -0.505 (inactive); in assay [4] it was -1.06 (inactive); in assay [6], 0.304 (inactive); in [14], 0.626 (inactive).

For `O=C1O[C@@H](c2ccccc2)[C@@H](c2ccccc2)N2[C@@H](c3ccccc3OCCO)[C@]3(C(=O)Nc4ccc(C#CC5=CCCCC5)cc43)[C@@H](C(=O)NC[C@H](O)c3ccccc3)[C@H]12`, the composite z-score in [1] was 1.55; in [5], 2.38; in assay [7] it was -0.273; in assay [8] it was 0.988; in assay [9], 1.11; in assay [10], -0.0371. Moreover, the composite z-score in [11] is 1.3; in assay [12] it was -0.108; in [13], -0.149; in assay [15], 0.717; in assay [16], 1.3; in [17] it was 0.496. Besides, the composite z-score in assay [18] was 1.22; in [19] it was 0.352; in [20], 0.623. The z-score is 1.03 (inactive) in assay [2]; 0.112 (inactive) in [3]; 3.61 (inactive) in assay [4]; 1.38 (inactive) in [6]; -1.13 (inactive) in assay [14].

As for `CN(C)C(=O)[C@@]1(Cc2ccccc2N=[N+]=[N-])COC(c2ccc(OCCCO)cc2)=N1`, the composite z-score is 1.37 in assay [1]; 3.33 in assay [5]; 0.072 in assay [7]; 0.577 in assay [8]; 0.481 in [9]; 0.553 in assay [10]. Also, the composite z-score in [11] was 1.54; in assay [12], 0.764; in assay [13], 0.795; in [15], 0.629; in [16] it was 1.05; in assay [17], 0.0428. Further, the values for the composite z-score in assay [18], in assay [19] and in assay [20] were 0.396, -0.239 and 0.0217, respectively. Also, the z-score is -1.85 (inactive) in [2]; -7.64 (inactive) in assay [3]; 0.337 (inactive) in assay [4]; 1.84 (inactive) in assay [6]; -0.545 (inactive) in assay [14].

`CC(C)N1C(=O)[C@@]2(c3ccc([N+](=O)[O-])cc3)CC(=O)N(C3CCCCC3)[C@@H]2c2ccc(CO)cc21`: the composite z-score in assay [1] was 1.27; in assay [5], 0.198; in [7], -0.103; in assay [8], 0.622; in assay [9], -0.509; in assay [10], -0.0565. Besides, the composite z-score in assay [11] was 0.29; in assay [12], -0.227; in assay [13] it was -0.173; in assay [15] it was 0.269; in assay [16] it was 0.172; in assay [17], -0.137. In addition, the results for the composite z-score in [18], in [19] and in [20] were 0.656, 0.501 and 0.859, respectively. For the same compound, the z-score in assay [2] was -1.78 (inactive); in [3], 0.353 (inactive); in assay [4] it was -2.19 (inactive); in assay [6], -1.43 (inactive); in assay [14], 0.403 (inactive).
